High-throughput results from PubChem BioAssay.
A selection: hits, their analogues and other compounds. The true share with any hit is near 4.1%.
hcDAF12 agonist = activators of H. contortus DAF-12 nuclear receptor; activation, % at 6.8 µM; HEK293 hcDAF-12 lit1-tk-luc reporter, luminescence; 0% DMSO, 100% Δ7-dafachronic acid; actives 1.4% (n = 370,000);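 active = activation above the mean of all tested compounds plus 3 SD, cut at about 5.5% in these data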;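 note: 100% = response to 3 µM Δ7-dafachronic acid high control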
hgDAF12 agonist = agonists of H. glycines DAF-12 nuclear receptor | activation, % at 6.8 µM | AID 687014 | HEK293 GAL4-hgDAF12 UAS-luciferase reporter, agonist luminescence; normalized to butyrate control | actives 1.8% (n = 370,000);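 active = activation above a cutoff set at the mean of all screened compounds plus 3 SD, cut at about 10% in these data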;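 note: 0% = DMSO wells and 100% = sodium butyrate wells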
ssDAF12 agonist = activators of S. stercoralis DAF-12 nuclear receptor; AID 652126; activation, % at 6.8 µM; actives 1% (n = 370,000); HEK293 ssDAF-12/GRIP1 lit1-tk-luc reporter, luminescence; % of 3 µM dafachronic acid response;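 active = activation above the mean over all tested compounds plus 3 SD, cut at about 0.9% in these data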;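 note: 0% = DMSO-only wells and 100% = 3 µM delta7-dafachronic acid wells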
DAX1 inh-1 = inhibits human nuclear receptor DAX1 | AID 504766 | inhibition, % at 6.75 µM | HEK293 Gal4-DAX1 luciferase reporter, luminescence | P51843 | actives 0.99% (n = 340,000);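 active = inhibition above the mean over all tested compounds plus 3 SD, cut at about 4.2% in these data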;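 note: 0% = DAX1-transfected cells with DMSO and 100% = empty-vector control cells with DMSO; inhibition shows as a rise in luminescence from relieved DAX1 repression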
DAX1 inh-2 = blocks DAX1 repression of SF-1 activated StAR promoter | inhibition, % at 6.8 µM | actives 1.1% (n = 370,000) | AID 652010 | HEK293T StAR-luciferase reporter, SF-1/DAX-1 repression relief;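 active = inhibition above the mean over all tested compounds plus 3 SD, cut at about 3.6% in these data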;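 note: 0% = DAX-1 cells with DMSO and 100% = cells lacking DAX-1 with DMSO; higher inhibition means more luminescence from relief of DAX-1 repression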
hgDAF12 ag = hgDAF-12 agonism, confirmation assay | shares compounds with hgDAF12 agonist | AID 743050 | HEK293 GAL4-hgDAF12 luciferase reporter, agonist mode; percent of butyrate response | actives 80% (n = 3,300) | activation, % at 6.8 µM;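 active = mean activation over triplicate wells above the hit cutoff derived from the earlier primary screen, cut at about 11% in these data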;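 note: 0% = DMSO low control and 100% = 2 mM sodium butyrate high control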
LXR ag 2 = counter-screen for DAF-12 agonists: agonists of human LXR-beta. HEK293 Gal4-LXR luciferase reporter, 24 h. shares compounds with hgDAF12 agonist. activation, % at 6.8 µM. 3,300 tested, under 10 active. AID 743051;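 active = mean activation of the triplicate above a set limit carried over from the primary screen, none filed active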
Target sequence (P55055 whole entry, looked up, the tested form may be a part): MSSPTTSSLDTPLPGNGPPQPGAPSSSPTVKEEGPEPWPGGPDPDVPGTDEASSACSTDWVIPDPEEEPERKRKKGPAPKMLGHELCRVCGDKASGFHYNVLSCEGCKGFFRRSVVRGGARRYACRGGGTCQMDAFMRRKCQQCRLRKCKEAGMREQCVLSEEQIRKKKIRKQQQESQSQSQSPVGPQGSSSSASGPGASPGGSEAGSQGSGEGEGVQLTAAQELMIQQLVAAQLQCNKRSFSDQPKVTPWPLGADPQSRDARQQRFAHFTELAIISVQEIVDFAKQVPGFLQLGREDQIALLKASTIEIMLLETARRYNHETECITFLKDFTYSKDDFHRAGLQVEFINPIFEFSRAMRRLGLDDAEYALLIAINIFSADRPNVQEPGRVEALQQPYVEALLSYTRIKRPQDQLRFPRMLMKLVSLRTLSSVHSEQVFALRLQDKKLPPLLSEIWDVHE
* hit, by the source's call; / = no result given.

SMILES	hcDAF12 agonist	hgDAF12 agonist	ssDAF12 agonist	DAX1 inh-1	DAX1 inh-2	hgDAF12 ag	LXR ag 2
Cc1nc2ccc(NC(=O)c3cccnc3)cc2s1	-1	2	-2	1	1	/	/
CCCn1cnc2cc(NC(=O)c3cccs3)ccc21	3	13*	0	2	1	10	0
CCOc1ccc(CCNC(=O)c2ccc3[nH]ccc3c2)cc1OCC	-5	-6	-2	/	/	/	/
O=C(Oc1ccc2ccc(O)cc2c1)c1ccccc1Cl	4	14*	0	2	1	7	0
Cc1ccc(NC(=O)NNC(=O)CCn2nc(C)c([N+](=O)[O-])c2C)cc1C	1	-2	-2	/	0	/	/
CC(C)(C)c1ccc(C(=O)Nc2ncn[nH]2)cc1	4	14*	0	1	2	13*	1
O=C(NC(=S)Nc1ccc2c(c1)OCCO2)c1cccc(Br)c1	5	14*	0	2	3	19*	1
COc1cc(O)cc2cc3c(c(O)c12)C(=O)CC(C)(O)O3 (stereo not given)	1	15*	-2	2	0	4	0
COc1ccc2c(c1OC)C(=O)N(c1cccc(C)c1)C2	6	13*	1.3*	1	3.6*	16*	1
Cn1nnnc1SCC(=O)Nc1nc2c(s1)CCCC2	6.4*	13*	0	1	3.7*	16*	1
C[C@@H]1C[C@H]2O[C@@H]2/C=C\C=C\C(=O)Cc2cc(O)cc(O)c2C(=O)O1	-4	-5	-2	/	-5	/	/
COc1ccc(-c2cn3nc(SCC(=O)NC4CCCCC4)ccc3n2)cc1	4	15*	0	2	2	15*	1
O=C(Nc1ccc(Br)cc1)c1ccccc1Br	3	13*	0	4.9*	1	16*	1
O=C(NN=Cc1ccccc1O)C(O)c1ccccc1 (stereo not given)	1	0	-1	1	0	/	/
O=C(/C=C/c1ccco1)Nc1ccc(-c2nc3ccccc3[nH]2)cc1	-4	-4	-1	-1	-1	/	/
CC(C)[C@@H]1NC(=O)[C@H]2C[C@@]3(c4ccccc4)c4ccccc4N[C@H]3N2C1=O	2	-1	-1	/	-1	/	/
CCOC(=O)CNC(=O)CSc1nc2ccccc2c(=O)n1-c1ccc(Cl)cc1	-3	-1	-2	/	-1	/	/
CCCCOCCCNC(=O)C[C@H]1C[C@@]2(C(=O)OC)C(=C[C@H](C3CCCC3)O[C@@H]2C)N(Cc2cccc3ccccc23)C1=O	-1	0	-1	/	0	/	/
O=C(NCCCN1CCOCC1)c1cc(-c2cccs2)on1	4	24*	0	3	-1	46*	0
C/C(=N\Nc1ccc([N+](=O)[O-])cc1)c1ccc(O)cc1	2	16*	-1	/	1	9	0
Cc1ccc(-n2c(C)cc(/C=C3\SC(=O)NC3=O)c2C)cc1	3	6	0	2	1	/	/
OC[C@H]1O[C@@H](c2nc3ccc(-c4nc(-c5ccc(Br)cc5)no4)cc3[nH]2)C[C@@H]1O	4	14*	0	/	4.4*	9	1
Cc1ccc(CNC(=O)Cc2csc(Nc3nc(=S)[nH]c4ccccc34)n2)cc1	5	2	0	/	1	/	/
Cc1ccnc(N=Cc2nc(-c3ccccc3Br)oc2O)c1	0	15*	1	0	2	6	0
Cc1cc2c(c(=O)o1)[C@@]1(C(=O)N(C)c3ccccc31)C1=C(CC(C)(C)CC1=O)O2	-4	0	-1	/	-1	/	/
C=Cc1ccc(C(=O)N2CCC(n3nnc4ncccc43)CC2)cc1	-1	2	-1	/	1	/	/
COc1cc(/C=C/c2nc3ccccc3c(=O)[nH]2)ccc1O	3	17*	0	3	3.7*	11*	1
